# In PubChem BioAssay (EPA / NIEHS):
# Results filed as inconclusive are left out. Activity calls are given as the source filed them. The calls were made as follows, unless noted: active = hit-call score of the fitted dose curve at least 0.9, where 1 is the maximum; inconclusive = response in the unintended direction; inactive = score below 0.9.
# Assays:
# [1] = TOX21_TRB_BLA_Antagonist_Followup_viability: Viability Assessment in the Tox21 Thyroid Hormone Receptor beta Antagonism Beta-lactamase (BLA) Follow-Up Assay (AID 2283961)
# Procedure, shortened: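 Cytotoxicity is measured in parallel with the antagonist-mode TRβ beta-lactamase screen, using ATP-coupled luciferase luminescence. Engineered HEK293T cells are treated for 18 h with 11-point compound series in triplicate.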
# THRB (gene 7068) = THRB (gene 7068) (UniProt P10828); assay: TOX21_TRB_COA_Antagonist_Followup_ratio: Tox21 Thyroid Hormone Receptor beta Antagonism through Coactivator Recruitment Follow-Up Assay, Ratio (AID 2283967)
# Procedure, shortened: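 GST-TRb LBD 5.0 nM + 0.10% BSA, compound added; fluorescein-SRC-2 peptide 200 nM, Tb-anti-GST Ab 2 nM. TR-FRET, ex 340 / em 520:495 ratio. Norm: DMSO 0%, T3 100%.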
# [2] = biological target: Retinoic acid receptor RXR-alpha (Homo sapiens) (UniProt P19793); assay: TOX21_TR_RXR_BLA_Antagonist_Followup_ratio: Tox21 Thyroid Hormone Receptor beta Retinoid X Receptor alpha (RXRa) Antagonism Beta-lactamase (BLA) Follow-Up Assay, Ratio (AID 2283972)
# Procedure, shortened: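 Antagonist mode used GAL4 UAS-driven beta-lactamase in HEK293T cells expressing RXRa, treated for 16 h with compound concentration series. Activity was taken from the blue/green (460:530 nm) ratio of cleaved to uncleaved substrate.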
# [3] = biological target: rat Androgen Receptor (AR), Ar (gene 24208) (UniProt P15207); assay: NVS_NR_rAR: NovaScreen (NVS) Nuclear Receptor Binding Assay for rat Androgen Receptor (AR) (AID 2283366)
# Procedure, shortened: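 Actives from a duplicate single-concentration (25 uM) primary run went on to concentration series. Displacement of radioligand was counted by filtration and scintillation, 18 h post-dose, using prostate extracts from testosterone-pretreated rats, with DMSO as baseline.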
# [4] = CCTE_Deisenroth_AIME_96WELL_CTox_Active: Cytotoxicity Assessment (CTOX) in CCTE's 96-well Estrogen Receptor Transactivation Assay with AIME metabolic competence (metabolism positive), Deisenroth Lab (AID 2284028)
# Procedure, shortened: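 Cytotoxicity in VM7Luc4E2 breast cells after 24 h exposure to medium from a 2 h metabolic pre-incubation with induced rat hepatic S9 in alginate microspheres; fluorescent live-cell protease readout, 10-point series 0.002–200 uM, n=4.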
# [5] = CCTE_Deisenroth_AIME_96WELL_CTox_Inactive: Cytotoxicity Assessment (CTOX) in CCTE's 96-well Estrogen Receptor Transactivation Assay without AIME metabolic competence (metabolism negative), Deisenroth Lab (AID 2284029)
# Procedure, shortened: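 Metabolism-negative mode: alginate-water lids without rat S9, 2 h pre-incubation of 10-point series (0.002 - 200 uM). Conditioned medium on VM7Luc4E2 cells 24 h; loss of fluorescent live-cell protease signal marks cytotoxicity.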
# [6] = biological target: human Vascular Endothelial Growth Factor Receptor 1 (VEGFR1), FLT1 (gene 2321) (UniProt P17948); assay: NVS_ENZ_hVEGFR1: NovaScreen (NVS) Enzymatic Assay for human Vascular Endothelial Growth Factor Receptor 1 (VEGFR1) (AID 2283226)
# Procedure, shortened: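 Kinase activity of recombinant human VEGFR1 was read by fluorescence after electrophoretic separation of product from substrate, 1 h post-dosing; initial duplicate single-point testing at 25 uM, followed by concentration-series follow-up, with DMSO as baseline.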
# [7] = biological target: Retinoic acid receptor alpha (Homo sapiens) (UniProt P10276); assay: NVS_NR_hRARa_Agonist: NovaScreen (NVS) Nuclear Receptor Binding Assay for human Retinoic Acid Alpha Receptor Agonism (RAR) (AID 2283361)
# Procedure, shortened: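 TR-FRET signal, 2 h post-dosing; cell-free extracted protein; DMSO = baseline, positive fitting direction; 25 uM single-point duplicate, then concentration series for actives.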
# IYD (gene 389434) = assay: CCTE_GLTED_hIYD: CCTE's human Iodotyrosine Deiodinase (xIYD) Inhibition Assay, Great Lakes Toxicology and Ecology Division (GLTED) Lab (AID 2284317);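 also: cell-free human IYD enzyme made in baculovirus insect cells; iodide freed from monoiodotyrosine measured by cerium arsenite color change at 420 nm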
# Procedure, shortened: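 Deiodination of MIT by insect-cell-produced human IYD is measured after a 3 h incubation with test chemical. Free iodide passes through a Dowex column and accelerates Sandell-Kolthoff Ce4+ reduction, read at 420 nm; run in triplicate.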
# [8] = biological target: human Thromboxane A2 Receptor (TXA2), TBXA2R (gene 6915) (UniProt P21731); assay: NVS_GPCR_hTXA2: NovaScreen (NVS) G Protein-Coupled Receptor Assay for human Thromboxane A2 Receptor (TXA2) (AID 2283282);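 also: actives reduce bound radioligand signal relative to DMSO baseline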
# Procedure, shortened: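 Biochem binding, human platelets, cell-free; competitive radioligand displacement; 1 h; filter radiodetection. 25 uM duplicate primary, conc. series secondary; DMSO neg. ctrl.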
# [9] = UKN2_HCS_IMR90_neural_migration: University of Konstanz (UKN) Leist Lab Neural Crest Cell Migration Assay in human induced IMR90 Pluripotent Stem Cells (UKN2) (AID 2284204; active = hit-call score of the fitted dose curve at least 0.9, where 1 is the maximum; inactive = score below 0.9); conditions: actives raise or lower the signal
# Procedure, shortened: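 Stopper-exclusion migration (cMINC), human iPSC-derived neural crest cells; N2-S + EGF/FGF; compound added 24 h post-stopper removal, 24 h exposure. Readout: calcein-AM/Hoechst 30 min, HCS fluorescence imaging; bidirectional fitting, DMSO baseline.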
# [10] = UKN4_HCS_LUHMES_neurite_outgrowth: University of Konstanz (UKN) Leist Lab Neurite Outgrowth Assay in human LUHMES cells (UKN4) (AID 2284206; active = hit-call score of the fitted dose curve at least 0.9, where 1 is the maximum; inactive = score below 0.9); conditions: actives raise or lower the signal
# Procedure, shortened: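 Human LUHMES cells were differentiated for two days, replated and treated with chemicals for 24 h. Neurite outgrowth was quantified as calcein-stained neurite area by HCS imaging, fitted bidirectionally relative to DMSO.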
# [11] = UKN4_HCS_LUHMES_cell_viability: Viability Assessment in the University of Konstanz (UKN) Leist Lab Neurite Outgrowth Assay in human LUHMES cells (UKN4) (AID 2284232; active = hit-call score of the fitted dose curve at least 0.9, where 1 is the maximum; inactive = score below 0.9)
# Procedure, shortened: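 Cells switched to differentiation medium at day 0, replated on day 2 in medium lacking cAMP and GDNF, and compound-treated once attached. Live staining began 23.5 h later, imaging followed at 24 h.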
# [12] = UKN2_HCS_IMR90_cell_viability: Viability Assessment in the University of Konstanz (UKN) Leist Lab Neural Crest Cell Migration Assay in human induced IMR90 Pluripotent Stem Cells (UKN2) (AID 2284233; active = hit-call score of the fitted dose curve at least 0.9, where 1 is the maximum; inactive = score below 0.9;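 also: cells exposed to compound for 24 h after a 24 h migration phase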)
# Procedure, shortened: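 Viability read as calcein-AM fluorescence by high-content imaging, Hoechst co-stain, 30 min. Human iPSC (IMR90) neural crest cells had migrated 24 h into stopper-defined gaps before 24 h chemical exposure. Fitted bidirectionally relative to DMSO.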
# [13] = CCTE_Mundy_HCI_hNP1_Pro_ResponderAvgInten: CCTE's Proliferation Assay in human neuroprogenitor cells, Mundy Lab (AID 2284224);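 also: human neural progenitor cells hNP1 derived from WA09 embryonic stem cells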
# Procedure, shortened: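 Proliferation read as average intensity of BrdU-positive cells, imaged at 26.25 h post-dosing: chemical exposure started after 40–44 h culture, BrdU during final 4 h, paraformaldehyde fixation. Positive-direction fit relative to DMSO.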
# [14] = biological target: guinea pig Leukotriene D4 Receptor (LTD4), CYSLTR1 (gene 100135514) (UniProt Q2NNR5); assay: NVS_GPCR_gLTD4: NovaScreen (NVS) G Protein-Coupled Receptor Assay for guinea pig Leukotriene D4 Receptor (LTD4) (AID 2283248)
# Procedure, shortened: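 Guinea pig lung membrane preparation; bound radioligand measured by filter scintillation after 1 h, loss of signal versus DMSO marking displacement. Compounds tested at 25 uM in duplicate, hits retested to max 50 uM.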
# [15] = biological target: human CYP2C9, CYP2C9 (gene 1559) (UniProt P11712); assay: NVS_ADME_hCYP2C9: NovaScreen (NVS) CYP450-related Enzyme Activity (ADME) Assay for human CYP2C9 (AID 2283108)
# Procedure, shortened: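 Recombinant human CYP2C9 expressed in SF9 cells, fluorogenic substrate, fluorescence read 0.75 h after dosing. Chemicals first run in duplicate at 10 uM, with actives followed in concentration series; loss of signal versus acetonitrile baseline.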
# DIO2 (gene 1734) = assay: CCTE_GLTED_hDIO2: CCTE's human Deiodinase 2 (DIO2) Inhibition Assay, Great Lakes Toxicology and Ecology Division (GLTED) Lab (AID 2284050)
# Procedure, shortened: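 Inhibition is judged by reduced iodide release: uninhibited human DIO2 frees iodide from substrate over 3 h, measured afterward by Sandell-Kolthoff colorimetry. Iodinated chemicals or nitrite, iron and thiocyanate may interfere.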
# [16] = biological target: human Caspase 5 (CASP5), CASP5 (gene 838) (UniProt P51878); assay: NVS_ENZ_hCASP5: NovaScreen (NVS) Enzymatic Assay for human Caspase 5 (CASP5) (AID 2283137)
# Procedure, shortened: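 Chemicals were first tested in duplicate at 25 uM against recombinant caspase 5 from E. coli. Activity was read by fluorescence intensity 2 hours after dosing. Those passing a preset inhibition threshold were retested in singleton concentration-response up to 50 uM.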
# [17] = CCTE_Mundy_HCI_Cortical_NOG_NeuronCount: CCTE's Neurite Outgrowth Assay in rat cortical cells for Neuron Count, Mundy Lab (AID 2284236);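 also: neurons counted by imaging betaIII-tubulin and Hoechst stained cortical cells; cells exposed to compound for about 48 hours before fixation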
# Procedure, shortened: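 Read-out: neuron number by high-content imaging of betaIII-tubulin (Alexa Fluor-488) and Hoechst-labelled rat primary cortical cells.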
# THRB (gene 7068), sequence (P10828 whole entry, looked up, the tested form may be a part): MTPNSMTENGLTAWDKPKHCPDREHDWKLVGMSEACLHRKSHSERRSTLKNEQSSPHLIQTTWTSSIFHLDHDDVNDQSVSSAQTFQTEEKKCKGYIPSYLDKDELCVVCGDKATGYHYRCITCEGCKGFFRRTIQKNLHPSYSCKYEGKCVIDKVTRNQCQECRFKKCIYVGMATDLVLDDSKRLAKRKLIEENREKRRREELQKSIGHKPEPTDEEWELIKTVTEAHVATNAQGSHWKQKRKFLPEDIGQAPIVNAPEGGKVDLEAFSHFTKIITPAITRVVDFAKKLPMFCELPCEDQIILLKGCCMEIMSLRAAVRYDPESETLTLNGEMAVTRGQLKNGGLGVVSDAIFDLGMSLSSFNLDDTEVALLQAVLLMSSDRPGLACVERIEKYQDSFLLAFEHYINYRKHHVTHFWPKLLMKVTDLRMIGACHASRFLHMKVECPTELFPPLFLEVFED
# guinea pig Leukotriene D4 Receptor (LTD4), CYSLTR1 (gene 100135514), sequence (Q2NNR5 whole entry, looked up): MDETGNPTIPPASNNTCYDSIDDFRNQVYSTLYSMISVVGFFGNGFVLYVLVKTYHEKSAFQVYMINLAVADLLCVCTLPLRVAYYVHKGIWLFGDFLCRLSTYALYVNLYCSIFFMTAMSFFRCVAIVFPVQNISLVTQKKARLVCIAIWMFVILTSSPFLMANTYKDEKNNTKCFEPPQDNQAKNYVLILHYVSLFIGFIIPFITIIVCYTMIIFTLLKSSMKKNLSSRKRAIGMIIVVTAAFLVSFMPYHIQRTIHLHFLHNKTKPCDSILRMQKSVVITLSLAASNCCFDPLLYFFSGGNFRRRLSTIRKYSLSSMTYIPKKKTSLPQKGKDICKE
# human CYP2C9, CYP2C9 (gene 1559), sequence (P11712 whole entry, looked up): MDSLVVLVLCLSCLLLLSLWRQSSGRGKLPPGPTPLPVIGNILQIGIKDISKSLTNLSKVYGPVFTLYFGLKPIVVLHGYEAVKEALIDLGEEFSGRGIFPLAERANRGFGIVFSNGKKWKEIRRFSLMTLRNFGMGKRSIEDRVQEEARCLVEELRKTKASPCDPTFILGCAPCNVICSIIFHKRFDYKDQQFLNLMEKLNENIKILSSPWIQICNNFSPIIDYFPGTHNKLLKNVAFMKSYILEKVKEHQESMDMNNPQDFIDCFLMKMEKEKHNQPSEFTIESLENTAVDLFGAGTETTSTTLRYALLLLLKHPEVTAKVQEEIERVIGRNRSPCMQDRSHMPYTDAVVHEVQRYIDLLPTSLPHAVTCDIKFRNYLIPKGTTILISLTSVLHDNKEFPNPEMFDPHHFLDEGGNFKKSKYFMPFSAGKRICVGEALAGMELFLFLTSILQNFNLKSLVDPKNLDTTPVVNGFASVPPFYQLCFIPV
# human Vascular Endothelial Growth Factor Receptor 1 (VEGFR1), FLT1 (gene 2321), sequence (P17948 whole entry, looked up): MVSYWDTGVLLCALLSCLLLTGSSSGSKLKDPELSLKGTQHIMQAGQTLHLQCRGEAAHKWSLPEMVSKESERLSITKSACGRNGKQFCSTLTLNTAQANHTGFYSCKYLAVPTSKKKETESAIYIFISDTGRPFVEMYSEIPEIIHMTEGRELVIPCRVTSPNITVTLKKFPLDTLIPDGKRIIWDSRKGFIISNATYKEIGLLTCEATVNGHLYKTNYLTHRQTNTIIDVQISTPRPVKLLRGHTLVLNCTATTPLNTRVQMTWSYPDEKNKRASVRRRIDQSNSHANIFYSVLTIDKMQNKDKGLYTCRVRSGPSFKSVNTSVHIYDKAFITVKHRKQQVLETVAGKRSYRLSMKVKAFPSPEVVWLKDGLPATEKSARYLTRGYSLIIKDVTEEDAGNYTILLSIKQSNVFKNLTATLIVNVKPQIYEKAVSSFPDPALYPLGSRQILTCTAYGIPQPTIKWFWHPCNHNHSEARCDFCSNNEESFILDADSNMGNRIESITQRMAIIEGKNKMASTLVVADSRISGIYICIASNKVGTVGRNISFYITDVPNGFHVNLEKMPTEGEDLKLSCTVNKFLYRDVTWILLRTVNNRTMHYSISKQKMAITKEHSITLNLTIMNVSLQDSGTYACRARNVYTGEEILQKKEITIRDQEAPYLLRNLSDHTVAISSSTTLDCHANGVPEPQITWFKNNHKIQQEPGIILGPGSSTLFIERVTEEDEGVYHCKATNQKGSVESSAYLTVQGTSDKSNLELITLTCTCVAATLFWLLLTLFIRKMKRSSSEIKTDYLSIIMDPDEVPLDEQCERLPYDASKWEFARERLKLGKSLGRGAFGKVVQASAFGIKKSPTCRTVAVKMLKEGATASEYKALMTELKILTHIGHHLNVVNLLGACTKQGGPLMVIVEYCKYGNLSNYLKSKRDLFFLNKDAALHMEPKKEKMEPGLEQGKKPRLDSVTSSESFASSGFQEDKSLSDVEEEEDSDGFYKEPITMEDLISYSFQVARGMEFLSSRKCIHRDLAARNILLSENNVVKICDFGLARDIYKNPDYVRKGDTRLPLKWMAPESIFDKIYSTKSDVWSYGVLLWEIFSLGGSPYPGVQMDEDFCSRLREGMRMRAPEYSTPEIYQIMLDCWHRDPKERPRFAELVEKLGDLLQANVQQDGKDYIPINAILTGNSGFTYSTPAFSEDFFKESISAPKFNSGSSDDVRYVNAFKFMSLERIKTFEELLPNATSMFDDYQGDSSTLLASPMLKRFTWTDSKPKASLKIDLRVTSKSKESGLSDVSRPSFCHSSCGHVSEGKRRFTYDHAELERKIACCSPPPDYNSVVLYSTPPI
# Retinoic acid receptor alpha (Homo sapiens), sequence (P10276 whole entry, looked up): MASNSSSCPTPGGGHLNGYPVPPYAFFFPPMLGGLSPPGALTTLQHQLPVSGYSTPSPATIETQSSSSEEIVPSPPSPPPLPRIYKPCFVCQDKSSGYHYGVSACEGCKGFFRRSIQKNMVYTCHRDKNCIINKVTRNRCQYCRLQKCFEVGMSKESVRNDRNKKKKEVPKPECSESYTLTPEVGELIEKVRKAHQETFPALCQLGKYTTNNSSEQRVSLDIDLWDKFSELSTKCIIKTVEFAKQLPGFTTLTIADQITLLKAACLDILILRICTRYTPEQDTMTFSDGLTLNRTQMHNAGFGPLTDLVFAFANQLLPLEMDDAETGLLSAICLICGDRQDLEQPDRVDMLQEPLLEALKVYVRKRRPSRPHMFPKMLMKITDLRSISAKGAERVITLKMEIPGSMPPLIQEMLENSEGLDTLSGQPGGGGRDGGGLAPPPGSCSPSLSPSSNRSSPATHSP
# human Thromboxane A2 Receptor (TXA2), TBXA2R (gene 6915), sequence (P21731 whole entry, looked up): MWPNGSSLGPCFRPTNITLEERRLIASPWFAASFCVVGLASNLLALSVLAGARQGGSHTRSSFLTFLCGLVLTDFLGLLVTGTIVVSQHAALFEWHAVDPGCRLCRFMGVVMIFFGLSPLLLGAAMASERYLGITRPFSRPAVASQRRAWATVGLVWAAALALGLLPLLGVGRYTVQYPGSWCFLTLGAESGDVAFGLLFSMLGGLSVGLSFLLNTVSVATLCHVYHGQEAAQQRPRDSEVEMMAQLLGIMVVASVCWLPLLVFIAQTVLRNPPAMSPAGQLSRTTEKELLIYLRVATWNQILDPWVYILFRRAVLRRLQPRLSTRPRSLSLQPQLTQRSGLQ
# human Caspase 5 (CASP5), CASP5 (gene 838), sequence (P51878 whole entry, looked up): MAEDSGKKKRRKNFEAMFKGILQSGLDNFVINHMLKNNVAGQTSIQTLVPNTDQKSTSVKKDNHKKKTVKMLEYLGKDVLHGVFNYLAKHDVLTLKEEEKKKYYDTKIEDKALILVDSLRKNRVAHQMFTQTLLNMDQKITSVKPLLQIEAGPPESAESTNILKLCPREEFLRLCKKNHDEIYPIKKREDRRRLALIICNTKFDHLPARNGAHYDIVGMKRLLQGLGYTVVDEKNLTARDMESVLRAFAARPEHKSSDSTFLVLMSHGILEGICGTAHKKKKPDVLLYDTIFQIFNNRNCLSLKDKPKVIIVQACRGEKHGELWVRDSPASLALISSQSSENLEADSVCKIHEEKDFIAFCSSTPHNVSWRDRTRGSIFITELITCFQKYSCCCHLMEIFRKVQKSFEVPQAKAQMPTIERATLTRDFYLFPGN
# Retinoic acid receptor RXR-alpha (Homo sapiens), sequence (P19793 whole entry, looked up, the tested form may be a part): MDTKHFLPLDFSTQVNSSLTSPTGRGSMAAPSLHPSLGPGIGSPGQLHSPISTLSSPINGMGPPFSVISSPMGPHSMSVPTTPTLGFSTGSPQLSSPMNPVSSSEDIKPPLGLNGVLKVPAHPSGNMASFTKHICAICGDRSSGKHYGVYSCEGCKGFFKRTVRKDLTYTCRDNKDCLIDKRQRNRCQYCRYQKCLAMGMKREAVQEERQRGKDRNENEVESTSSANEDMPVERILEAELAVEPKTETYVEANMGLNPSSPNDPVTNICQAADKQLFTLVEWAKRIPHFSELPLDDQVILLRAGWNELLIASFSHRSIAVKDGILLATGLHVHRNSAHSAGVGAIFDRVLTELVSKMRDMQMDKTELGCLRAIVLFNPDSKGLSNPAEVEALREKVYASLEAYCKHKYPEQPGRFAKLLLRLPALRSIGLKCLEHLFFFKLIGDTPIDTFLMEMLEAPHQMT
smiles,measurement,setting,value
CC(C)n1c(/C=C/[C@@H](O)C[C@@H](O)CC(=O)O)c(-c2ccc(F)cc2)c2ccccc21,outcome,[1],inactive
same,outcome,THRB (gene 7068),inactive
same,outcome,[2],inactive
Cc1cc(-n2nc3ccc(Cl)cc3n2)c(O)c(C(C)(C)C)c1,outcome,[3],inactive
same,outcome,[4],inactive
same,outcome,[5],inactive
CC(=O)CCc1ccccc1,outcome,[6],inactive
Cc1cc2nc3c(=O)[nH]c(=O)nc-3n(C[C@H](O)[C@H](O)[C@H](O)CO)c2cc1C,AC50,[7],6.52 µM (active)
same,AC50,IYD (gene 389434),94.2 µM (active)
CCCCCCCCCC/C=C/C1CC(=O)OC1=O (stereo not given),outcome,[8],inactive
Oc1cccc2ccccc12,outcome,[9],inactive
same,AC50,[10],26.3 µM (active)
same,outcome,[11],inactive
same,outcome,[12],inactive
NC(N)=Nc1nc(CSCCC(N)=NS(N)(=O)=O)cs1,outcome,[13],inactive
CCCCCCCCCCCCCCCCCC[N+](C)(C)C,outcome,[14],inactive
Sc1nc2ccccc2s1,AC50,[15],1.9 µM (active)
same,outcome,DIO2 (gene 1734),inactive
CC1(C)S[C@@H]2[C@H](NC(=O)[C@H](N)c3ccccc3)C(=O)N2[C@H]1C(=O)O,AC50,[16],1.88 µM (active)
same,outcome,[17],inactive
